Measured values reported in PubChem BioAssay (EPA / NIEHS).
Results filed as inconclusive are left out. Calls of active or inactive are those of the source. How the source made its calls, unless noted: active means hit-call score of the fitted dose curve at least 0.9, where 1 is the maximum; inactive means score below 0.9.

Assays:
[1] = BSK_LPS_PGE2: BioMAP Diversity Plus: LPS Assay for Prostaglandin E2 (PGE2) Biomarker Activity (AID 2283082); settings: primary human HUVEC with PBMC; actives raise or lower the signal;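 on AC50: secreted prostaglandin E2 measured by ELISA in LPS-stimulated co-culture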
How it was run: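 Endpoint derived from bidirectional curve fitting versus DMSO of ELISA-measured PGE2 in LPS-stimulated human primary vascular co-culture (HUVEC with PBMC) harvested at 24 h.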

[2] = read-out: Macrophage colony-stimulating factor (MCSF), CSF1 (gene 1435); test: BSK_LPS_MCSF: BioMAP Diversity Plus: LPS Assay for Macrophage colony-stimulating factor (MCSF) Biomarker Activity (AID 2283083); settings: primary human HUVEC with PBMC; actives raise or lower the signal
How it was run: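 Bidirectional fit versus DMSO of ELISA-measured M-CSF in co-cultured human umbilical vein endothelial cells and PBMC, sampled 24 h after dosing.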

[3] = read-out: Tissue Factor, F3 (gene 2152); test: BSK_LPS_TissueFactor: BioMAP Diversity Plus: LPS Assay for Tissue Factor Biomarker Activity (AID 2283084); settings: primary human HUVEC with PBMC; actives raise or lower the signal
How it was run: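 Read-out: CD142 ELISA, 24 h. System: LPS-driven human endothelial/PBMC co-culture. Analysis: up- or down-signal fitted against DMSO.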

[4] = read-out: Tumor necrosis factor (Homo sapiens) (UniProt P01375); test: BSK_LPS_TNFa: BioMAP Diversity Plus: LPS Assay for Tumour Necrosis Factor alpha (TNFa) Biomarker Activity (AID 2283085); settings: primary human HUVEC with PBMC; actives raise or lower the signal
How it was run: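 Primary human vascular co-culture of HUVEC and PBMC; TNFa ELISA 24 h after treatment, analysed as increase or decrease relative to DMSO control.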

[5] = read-out: Vascular cell adhesion molecule 1 (VCAM1), VCAM1 (gene 7412); test: BSK_LPS_VCAM1: BioMAP Diversity Plus: LPS Assay for Vascular cell adhesion molecule 1 (VCAM1) Biomarker Activity (AID 2283086); settings: primary human HUVEC with PBMC; actives raise or lower the signal
How it was run: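 Primary human vascular co-culture (umbilical vein endothelium plus PBMC) stimulated with LPS received chemical; 24 h later VCAM-1 was read by ELISA. Overt cytotoxicity was assessed by sulforhodamine B staining of parallel cultures at the same time point.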

[6] = read-out: CD38, CD38 (gene 952); test: BSK_SAg_CD38: BioMAP Diversity Plus: SAg Assay for CD38 Biomarker Activity (AID 2283087); settings: primary human HUVEC with PBMC; actives raise or lower the signal
How it was run: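 Fluorescence ELISA of cell-surface CD38 served as the read-out, with either increase or decrease fitted against DMSO controls. Cells were a human umbilical vein endothelium plus PBMC co-culture under SEB/TSST-1 stimulation, measured 24 h after dosing.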

[7] = read-out: CD40, CD40 (gene 958); test: BSK_SAg_CD40: BioMAP Diversity Plus: SAg Assay for CD40 Biomarker Activity (AID 2283088); settings: primary human HUVEC with PBMC; actives raise or lower the signal
How it was run: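 Endpoint derived by fitting increases or decreases versus DMSO controls. CD40 is detected by fluorescence ELISA in a human vascular co-culture of endothelium and PBMC at 24 h.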

[8] = read-out: CD69, CD69 (gene 969); test: BSK_SAg_CD69: BioMAP Diversity Plus: SAg Assay for CD69 Biomarker Activity (AID 2283089); settings: primary human HUVEC with PBMC; actives raise or lower the signal;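 on AC50: cell surface CD69 protein quantified by ELISA with fluorescence detection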
How it was run: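 Values derive from bidirectional fitting relative to DMSO vehicle. Cells: umbilical vein endothelium plus peripheral blood mononuclear cells, treated 24 h before fluorescent ELISA for CD69.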

[9] = read-out: Monocyte Chemoattractant Protein-1 (MCP1), CCL2 (gene 6347); test: BSK_SAg_MCP1: BioMAP Diversity Plus: SAg Assay for Monocyte Chemoattractant Protein-1 (MCP1) Biomarker Activity (AID 2283090); settings: primary human HUVEC with PBMC; actives raise or lower the signal
How it was run: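 MCP-1 levels in the endothelial–PBMC SAg co-culture were quantified by ELISA at 24 h post-dosing; both increases and decreases versus DMSO scored. Cytotoxicity monitored by SRB total protein in parallel cultures.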

[10] = read-out: E-selectin (Homo sapiens) (UniProt P16581); test: BSK_SAg_Eselectin: BioMAP Diversity Plus: SAg Assay for Eselectin Biomarker Activity (AID 2283091); settings: primary human HUVEC with PBMC; actives raise or lower the signal
How it was run: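 Endpoint values derive from bidirectional fitting relative to DMSO, using ELISA-measured E-selectin in a human vascular co-culture (umbilical vein endothelium plus PBMC) sampled 24 h after dosing.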

[11] = BSK_SAg_PBMCCytotoxicity: PBMC Cytotoxicity Assessment in the BioMAP Diversity Plus: SAg Assay (AID 2283093); settings: primary human HUVEC with PBMC;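 further: PBMC viability measured as Alamar Blue reduction fluorescence at 546/580 nm; fitted both ways against DMSO so a hit may be loss or gain of signal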;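 on AC50: PBMC superantigen activated with SEB plus TSST-1 one hour after compound addition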
How it was run: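 Compound added to 75,000 PBMC/well for 1 h; SEB and TSST-1 then added at 20 ng/mL final each; 90 h incubation; Alamar Blue 6 h; read 546/580 nm ex/em. Activity fitted bidirectionally relative to DMSO baseline.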

[12] = read-out: Interleukin-8 (IL8), CXCL8 (gene 3576); test: BSK_SAg_IL8: BioMAP Diversity Plus: SAg Assay for Interleukin-8 (IL8) Biomarker Activity (AID 2283094); settings: primary human HUVEC with PBMC; actives raise or lower the signal
How it was run: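 In this co-culture of human umbilical vein endothelium with peripheral blood mononuclear cells, IL-8 is assayed by ELISA at 24 h. DMSO serves as baseline for bidirectional curve fitting.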

[13] = BSK_SAg_Proliferation: Cell Proliferation Assessment in the BioMAP Diversity Plus: SAg Assay (AID 2283095); settings: primary human HUVEC with PBMC;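 further: relative cell number as total protein by SRB absorbance in sub-confluent culture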
How it was run: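 Readout is SRB-stained protein (560 nm) in a primary human HUVEC and PBMC co-culture; sub-confluent cultures are read at 96 h. Activity is fitted bidirectionally using DMSO as baseline.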

[14] = BSK_SAg_SRB: Viability Assessment in the BioMAP Diversity Plus: SAg Assay (AID 2283096); settings: primary human HUVEC with PBMC;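 further: cells read one day after compound addition; hits may be either gain or loss of signal compared with DMSO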
How it was run: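 Total protein by sulforhodamine B staining, 24 h after dosing, in HUVEC–PBMC co-culture; DMSO-referenced bidirectional fitting.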

[15] = read-out: Monokine induced gamma interferon (MIG), CXCL9 (gene 4283); test: BSK_SAg_MIG: BioMAP Diversity Plus: SAg Assay for Monokine induced gamma interferon (MIG) Biomarker Activity (AID 2283092); settings: primary human HUVEC with PBMC; actives raise or lower the signal
How it was run: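 Values reflect bidirectional fitting of ELISA-measured MIG against DMSO vehicle, taken 24 h after dosing of a co-culture of human umbilical vein endothelial cells and peripheral blood mononuclear cells.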

[16] = target: human CYP19A1, CYP19A1 (gene 1588) (UniProt P11511); test: NVS_ADME_hCYP19A1: NovaScreen (NVS) CYP450-related Enzyme Activity (ADME) Assay for human CYP19A1 (AID 2283098; active means hit-call score of the fitted dose curve at least 0.9, where 1 is the maximum)
Sequence of human CYP19A1, CYP19A1 (gene 1588) (P11511 whole entry, looked up): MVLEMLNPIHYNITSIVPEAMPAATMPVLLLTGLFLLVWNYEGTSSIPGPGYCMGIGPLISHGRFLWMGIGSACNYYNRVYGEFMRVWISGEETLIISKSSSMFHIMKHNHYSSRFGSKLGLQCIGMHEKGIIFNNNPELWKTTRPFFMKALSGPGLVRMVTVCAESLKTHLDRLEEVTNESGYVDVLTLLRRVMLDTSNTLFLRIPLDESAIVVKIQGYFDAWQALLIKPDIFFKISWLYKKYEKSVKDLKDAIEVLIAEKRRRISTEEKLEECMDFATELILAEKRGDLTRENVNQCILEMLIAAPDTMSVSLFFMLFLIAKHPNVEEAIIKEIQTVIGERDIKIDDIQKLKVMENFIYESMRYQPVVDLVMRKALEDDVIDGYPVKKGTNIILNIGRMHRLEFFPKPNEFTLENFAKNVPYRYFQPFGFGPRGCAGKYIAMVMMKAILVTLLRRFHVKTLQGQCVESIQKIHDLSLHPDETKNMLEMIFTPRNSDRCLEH
How it was run: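 Biochem, cell-free; recombinant enzyme + specific substrate; fluorescence intensity at 0.5 h post-dose; 10 uM duplicate primary, conc. series for actives; acetonitrile = negative control/baseline; positive and negative controls on every plate.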

Measured: AC50

Sequence of Tumor necrosis factor (Homo sapiens) (P01375 whole entry, looked up): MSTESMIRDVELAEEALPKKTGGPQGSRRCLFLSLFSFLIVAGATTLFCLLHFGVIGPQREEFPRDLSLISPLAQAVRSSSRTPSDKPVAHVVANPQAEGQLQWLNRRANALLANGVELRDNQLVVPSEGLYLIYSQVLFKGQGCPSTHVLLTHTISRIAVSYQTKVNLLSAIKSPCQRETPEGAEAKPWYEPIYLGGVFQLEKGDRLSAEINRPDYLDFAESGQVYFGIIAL
Sequence of E-selectin (Homo sapiens) (P16581 whole entry, looked up): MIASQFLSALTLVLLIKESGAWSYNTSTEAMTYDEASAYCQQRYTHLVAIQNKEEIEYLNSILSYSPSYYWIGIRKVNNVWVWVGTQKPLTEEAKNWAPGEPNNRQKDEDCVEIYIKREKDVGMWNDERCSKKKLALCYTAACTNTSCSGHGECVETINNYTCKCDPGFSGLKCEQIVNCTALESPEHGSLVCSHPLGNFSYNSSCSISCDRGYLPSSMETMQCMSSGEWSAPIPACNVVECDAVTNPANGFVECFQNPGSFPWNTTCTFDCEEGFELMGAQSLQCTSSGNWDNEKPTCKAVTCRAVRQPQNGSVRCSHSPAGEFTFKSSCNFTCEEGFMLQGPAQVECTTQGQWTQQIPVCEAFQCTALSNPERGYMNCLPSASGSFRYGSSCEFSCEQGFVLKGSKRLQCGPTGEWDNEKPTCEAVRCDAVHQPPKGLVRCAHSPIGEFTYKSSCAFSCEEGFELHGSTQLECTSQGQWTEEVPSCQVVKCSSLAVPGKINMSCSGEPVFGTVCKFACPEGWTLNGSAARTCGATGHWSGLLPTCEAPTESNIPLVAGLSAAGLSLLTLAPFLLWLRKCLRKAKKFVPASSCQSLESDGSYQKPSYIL

C[Si]1(C)O[Si](C)(C)O[Si](C)(C)O[Si](C)(C)O1
inactive: [1] | [2] | [3] | [4] | [5] | [6] | [7] | [8] | [9] | [10] | [11] | [12] | [13] | [14]

NC(=O)Cn1c(=O)cc(CCN2CCN(c3nccc4sccc34)CC2)c2ccc(F)cc21
inactive: [1] | [2] | [3] | [4] | [5] | [7] | [8] | [9] | [10] | [15] | [11] | [12] | [13] | [14]

CCCCCCCCCCCCCCCCCC(=O)O
inactive: [1] | [2] | [3] | [5] | [6] | [8] | [9] | [10] | [12] | [14]
active: [4] 4.09 µM | [7] 25.8 µM | [11] 26.7 µM | [13] 24.1 µM

COc1cc(S(=O)(=O)O)c(C)cc1N=Nc1c(O)ccc2cc(S(=O)(=O)O)ccc12
inactive: [1] | [2] | [3] | [4] | [5] | [6] | [7] | [8] | [9] | [10] | [11] | [12] | [13] | [14]

Cc1cc(NC(=O)C(=O)O)cc(C)c1Oc1ccc(O)c2c1CCC2
inactive: [1] | [2] | [3] | [5] | [7] | [8] | [9] | [10] | [15] | [11] | [12] | [13] | [14]
active: [4] 0.844 µM

COCCOCCOC
inactive: [1] | [2] | [3] | [4] | [5] | [7] | [8] | [9] | [10] | [15] | [11] | [12] | [13] | [14]

CN[C@H]1CC[C@@H](c2ccc(Cl)c(Cl)c2)c2ccc(S(N)(=O)=O)cc21
inactive: [1]
active: [2] 30.1 µM | [3] 32.2 µM | [4] 23.3 µM | [5] 20 µM | [7] 29.3 µM | [8] 26.1 µM | [9] 25.2 µM | [10] 20 µM | [15] 31.2 µM | [11] 20.5 µM | [12] 13.8 µM | [13] 12.4 µM | [14] 28.8 µM

CC(C)c1ccc(C(=O)N=C(N)N)cc1S(C)(=O)=O
inactive: [1] | [2] | [3] | [4] | [5] | [6] | [7] | [8] | [9] | [10] | [11] | [12] | [13] | [14]

O=C(OCCCCCOC(=O)c1ccccc1)c1ccccc1
inactive: [1] | [2] | [3] | [5] | [7] | [8] | [9] | [10] | [15] | [11] | [12] | [13] | [14]
active: [4] 12.7 µM

COc1cc(-c2nc(NC(=O)c3cc4cc(C)cc(C)c4n3CC(=O)O)sc2CCC2CCCCC2)c(OC)cc1Cl
active: [1] 3.97 µM | [2] 4.31 µM | [3] 6.36 µM | [4] 10 µM | [5] 5.07 µM | [6] 3.43 µM | [7] 3.21 µM | [8] 3.95 µM | [9] 2.78 µM | [10] 5.48 µM | [11] 16.9 µM | [12] 16.9 µM | [13] 3.49 µM | [14] 3.85 µM

Cc1nc(C)nc(N2C[C@@H](C)N(c3ccnc([C@@H](C)O)n3)[C@@H](C)C2)n1
inactive: [1] | [2] | [3] | [4] | [5] | [7] | [8] | [9] | [10] | [15] | [11] | [12] | [13] | [14]

O=[N+]([O-])C(CO)(CO)CO
inactive: [1] | [2] | [3] | [4] | [5] | [7] | [8] | [9] | [10] | [15] | [11] | [12] | [14]
active: [13] 17.8 µM

Nc1ccccc1N
inactive: [3] | [4] | [6] | [7] | [8] | [9] | [10] | [11] | [12] | [13] | [14]
active: [1] 10.9 µM | [2] 3.97 µM | [5] 11.2 µM

Cc1c(C(=O)O)c(O)cc2c1C(=O)c1c(O)c([C@@H]3O[C@H](CO)[C@@H](O)[C@H](O)[C@H]3O)c(O)c(O)c1C2=O
inactive: [1] | [2] | [3] | [4] | [5] | [7] | [8] | [9] | [10] | [11] | [12] | [13] | [14] | [16]
